The results in this text go back to PubChem BioAssay.

One test has as its target Albumin (Bos taurus) (UniProt P02769). Description: compounds binding labelled BSA control protein – biochemical, small-molecule microarray, Alexa647 label, 635/667 nm fluorescence, artefact control for SMM control protein annotation, profiling panel (AID 1118).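 Further: score merges 667 nm emission intensity and signal-to-noise per printed compound spot.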 The settings on record: BSA-A647 binding, fluorescence 635 nm, higher = more signal.
Test [1] can be described thus: probe aXIP binding to arrayed compounds – biochemical, NeuroSMM set, 635/667 nm fluorescence, primary screen (AID 1119).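 Further: probe is the protein aXip251-270 applied at 1 µg/mL to compound-printed slides; binding of probe to printed compounds measured as 667 nm fluorescence plus signal to noise.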 The settings on record: small-molecule microarray, higher = more signal, called active from +8 up or from −8 down.
A short description of test [2]: probe aNOTCH3 binding on compound microarray – biochemical, small-molecule microarray, 635/667 nm fluorescence, primary screen (AID 1120).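 Further: probe is a biotin-tagged antibody raised against NOTCH3 rather than NOTCH3 protein; score merges spot fluorescence near 667 nm with spot signal to noise.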 The settings on record: higher = more signal.
A short description of test [3]: probe aNOTCH2 binding on compound microarray – biochemical, small-molecule microarray, 635/667 nm fluorescence, primary screen (AID 1121).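 Further: score merges feature fluorescence read at 667 nm with its signal to noise.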 The settings on record: higher = more signal.
Test [4] deals with Carbonic anhydrase 2 (Homo sapiens) (UniProt P00918). Description: compounds binding carbonic anhydrase 2 – biochemical, small-molecule microarray, Alexa647-labelled CAII, profiling panel (AID 1122). The settings on record: CAII-A647 binding fluorescence, higher = more signal.
The nature of test [5]: COS7 lysate on small-molecule microarray, probe aHis, 635 nm (AID 1123).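 Further: z-score combines 667nm fluorescence intensity with signal-to-noise per printed compound spot.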 The settings on record: COS7 cell lysate, fluorescence, higher = more signal.
The nature of test [6]: probe aLAP1 signal on lysate-treated microarray – cell lysate, small-molecule microarray, COS7 lysate, primary screen (AID 1124).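 Further: lysate comes from COS7 cells expressing LAP1 and is applied at 0.3 µg/mL; score merges spot fluorescence near 667 nm with signal-to-noise over triplicate slides.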 The settings on record: probe aLAP1, fluorescence, higher = more signal.
The next test relates to Sam68 (KHDRBS1). As to the kind of experiment: compounds binding KHDRBS1 protein – biochemical, small-molecule microarray, 635 nm fluorescence, primary screen (AID 1125).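 Further: score merges 667 nm channel intensity with signal to noise over triplicate slides.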 The settings on record: higher = more signal.
The subject of test [7] is Chordin-like protein 2 (CHRDL2). As to the kind of experiment: compounds binding chordin-like 2 – biochemical, small-molecule microarray, 635 nm fluorescence, primary screen (AID 1126).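 Further: printed compound slides probed with Chrdl2 protein at 4 µg/mL for 1 h at 4 C; score merges 667 nm emission intensity with signal to noise over three replicate slides.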 The settings on record: fluorescence 635 nm, higher = more signal.
Test [8] concerns the target Concanavalin-A (Canavalia ensiformis) (UniProt P02866). Description: compounds binding concanavalin A lectin – biochemical, small-molecule microarray, Alexa647 label, 635 nm, artefact control for SMM control protein annotation, primary screen (AID 1127).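 Further: z combines 667 nm emission intensity with signal-to-noise across three replicate slides.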 The settings on record: ConA-A647 binding fluorescence, higher = more signal.
A short description of test [9]: compounds binding Alexa647 anti-His antibody – biochemical, small-molecule microarray, 635 nm fluorescence, artefact control for SMM control protein annotation, primary screen (AID 1128).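 Further: score merges feature fluorescence with signal-to-noise for each printed compound spot.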 The settings on record: higher = more signal.
In test [10] the test system is Human papillomavirus type 1a E7 protein (residues 1-88). Description: HPV1a E7 small-molecule binders, primary screen, biochemical, small-molecule microarray, residues 1-88, 635 nm (AID 1129). The settings on record: small-molecule microarray binding, fluorescence 635 nm; higher = more signal.
The target of test [11] is Focal adhesion kinase 1 (Homo sapiens) (UniProt Q05397). As to the kind of experiment: PTK2 protein binding on printed compound slides – biochemical, small-molecule microarray, 635/667 nm fluorescence, BSA, DTT, primary screen (AID 1130).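 Further: composite of spot emission at 667 nm and signal to noise over triplicate slides.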 The settings on record: 635 nm fluorescence, higher = more signal.
Sequence of Focal adhesion kinase 1 (Homo sapiens) (Q05397 whole entry, looked up): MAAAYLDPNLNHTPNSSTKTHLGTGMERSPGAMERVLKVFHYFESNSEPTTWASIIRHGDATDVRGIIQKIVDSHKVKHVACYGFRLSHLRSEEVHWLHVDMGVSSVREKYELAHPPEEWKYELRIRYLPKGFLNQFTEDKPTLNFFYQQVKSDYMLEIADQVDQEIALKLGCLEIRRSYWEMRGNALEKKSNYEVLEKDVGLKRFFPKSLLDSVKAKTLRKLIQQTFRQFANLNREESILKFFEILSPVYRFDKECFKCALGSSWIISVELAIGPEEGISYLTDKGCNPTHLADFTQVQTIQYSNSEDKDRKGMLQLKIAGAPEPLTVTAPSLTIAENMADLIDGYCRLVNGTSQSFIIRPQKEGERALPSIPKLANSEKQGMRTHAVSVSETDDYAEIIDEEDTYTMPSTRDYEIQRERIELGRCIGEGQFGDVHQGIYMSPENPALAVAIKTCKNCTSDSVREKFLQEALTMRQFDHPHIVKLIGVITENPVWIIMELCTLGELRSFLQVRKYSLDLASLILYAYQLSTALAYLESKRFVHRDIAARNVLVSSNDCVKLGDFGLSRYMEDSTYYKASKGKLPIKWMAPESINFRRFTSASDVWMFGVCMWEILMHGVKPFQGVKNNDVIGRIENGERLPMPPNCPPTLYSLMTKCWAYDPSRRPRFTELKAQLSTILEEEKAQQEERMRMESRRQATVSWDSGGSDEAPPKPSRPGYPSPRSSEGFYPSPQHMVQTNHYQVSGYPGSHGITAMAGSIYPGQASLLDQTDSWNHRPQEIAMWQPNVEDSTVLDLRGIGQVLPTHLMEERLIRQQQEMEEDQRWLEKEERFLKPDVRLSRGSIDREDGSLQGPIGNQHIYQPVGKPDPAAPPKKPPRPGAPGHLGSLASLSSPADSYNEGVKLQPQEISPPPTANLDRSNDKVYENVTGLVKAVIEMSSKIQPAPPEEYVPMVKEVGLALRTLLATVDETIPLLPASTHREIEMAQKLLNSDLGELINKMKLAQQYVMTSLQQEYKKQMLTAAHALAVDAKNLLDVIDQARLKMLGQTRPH
The test system of test [12] is Fibrinogen (Alexa647-labelled). As to the kind of experiment: Alexa647-fibrinogen binding to printed small molecules – biochemical, small-molecule microarray, 635/667 nm fluorescence, artefact control for SMM control-protein annotation, profiling panel (AID 1131).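 Further: z-score merges 667 nm fluorescence with per-spot signal-to-noise over triplicate slides.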 The settings on record: fibrinogen-A647 binding fluorescence, higher = more signal.
Test [13] has as its target Follistatin (Homo sapiens) (UniProt P19883). Description: FST protein binding to printed compounds – biochemical, small-molecule microarray, 635/667 nm fluorescence, primary screen (AID 1132). The settings on record: 635 nm fluorescence, higher = more signal.
In test [14] the target is Fibroblast growth factor 2 (Homo sapiens) (UniProt P09038). Description: basic fibroblast growth factor binding to printed compounds – biochemical, small-molecule microarray, 635/667 nm fluorescence, primary screen (AID 1133). The settings on record: FGF2, fluorescence 635/667, higher = more signal.
Sequence of Fibroblast growth factor 2 (Homo sapiens) (P09038 whole entry, looked up): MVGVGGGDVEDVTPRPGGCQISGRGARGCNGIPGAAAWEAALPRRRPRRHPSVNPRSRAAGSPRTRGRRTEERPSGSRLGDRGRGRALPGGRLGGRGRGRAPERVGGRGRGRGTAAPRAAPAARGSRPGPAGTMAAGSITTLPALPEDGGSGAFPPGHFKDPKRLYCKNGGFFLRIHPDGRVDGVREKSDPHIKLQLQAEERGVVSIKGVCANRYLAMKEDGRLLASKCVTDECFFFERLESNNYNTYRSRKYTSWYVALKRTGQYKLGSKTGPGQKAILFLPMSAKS
Test [15] is described as follows: JC-1 mitochondrial potential readout, lung cancer cells – cell-based, A549, JC-1 fluorescence, basal, 24 h, 100 nL, profiling panel (AID 1138).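 Further: A549 lung adenocarcinoma cells under basal conditions with no added stimulus; test concentration not given here.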 The settings on record: higher = more signal.
Another test has as its system Lefty1. Description: Lefty1 protein binding to printed compounds – biochemical, small-molecule microarray, 635/667 nm fluorescence, primary screen (AID 1139). The settings on record: fluorescence 635/667, higher = more signal.
The test system of test [16] is wheat germ agglutinin (Triticum aestivum), Alexa647-labelled. Description: Alexa647-WGA lectin binding to printed small molecules – biochemical, small-molecule microarray, 635/667 nm fluorescence, artefact control for SMM control-protein annotation, profiling panel (AID 1140).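 Further: score merges 667 nm feature emission with signal to noise over triplicate slides.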 The settings on record: WGA-A647 binding, 635 nm fluorescence, higher = more signal.
The target of test [17] is Luciferin 4-monooxygenase (Photinus pyralis) (UniProt P08659). Description: inhibition of purified Photinus pyralis luciferase – biochemical, luminescence, purified enzyme, 2006 set, primary screen (AID 1141).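 Further: cell-free assay with purified firefly luciferase at 100 ng per well in PBS; test concentration not given here.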 The settings on record: purified firefly luciferase, SteadyGlo luminescence, 30 min; higher = more signal, called active from +8 up or from −8 down.
Sequence of Luciferin 4-monooxygenase (Photinus pyralis) (P08659 whole entry, looked up): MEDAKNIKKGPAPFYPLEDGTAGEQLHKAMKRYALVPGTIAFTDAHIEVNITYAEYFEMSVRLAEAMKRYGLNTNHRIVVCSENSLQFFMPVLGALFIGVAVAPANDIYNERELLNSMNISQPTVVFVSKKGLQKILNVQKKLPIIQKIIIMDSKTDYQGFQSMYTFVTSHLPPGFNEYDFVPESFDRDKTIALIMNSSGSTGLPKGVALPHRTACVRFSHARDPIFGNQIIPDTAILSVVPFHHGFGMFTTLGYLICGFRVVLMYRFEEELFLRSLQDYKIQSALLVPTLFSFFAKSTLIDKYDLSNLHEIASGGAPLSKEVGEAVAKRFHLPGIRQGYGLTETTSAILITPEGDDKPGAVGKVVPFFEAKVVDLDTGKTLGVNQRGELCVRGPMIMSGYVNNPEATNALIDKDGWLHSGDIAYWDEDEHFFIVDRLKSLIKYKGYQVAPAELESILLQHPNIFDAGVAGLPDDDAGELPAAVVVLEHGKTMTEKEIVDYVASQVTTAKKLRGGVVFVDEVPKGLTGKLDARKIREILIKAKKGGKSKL

Active and inactive are the calls of the source.

Sequence of Albumin (Bos taurus) (P02769 whole entry, looked up): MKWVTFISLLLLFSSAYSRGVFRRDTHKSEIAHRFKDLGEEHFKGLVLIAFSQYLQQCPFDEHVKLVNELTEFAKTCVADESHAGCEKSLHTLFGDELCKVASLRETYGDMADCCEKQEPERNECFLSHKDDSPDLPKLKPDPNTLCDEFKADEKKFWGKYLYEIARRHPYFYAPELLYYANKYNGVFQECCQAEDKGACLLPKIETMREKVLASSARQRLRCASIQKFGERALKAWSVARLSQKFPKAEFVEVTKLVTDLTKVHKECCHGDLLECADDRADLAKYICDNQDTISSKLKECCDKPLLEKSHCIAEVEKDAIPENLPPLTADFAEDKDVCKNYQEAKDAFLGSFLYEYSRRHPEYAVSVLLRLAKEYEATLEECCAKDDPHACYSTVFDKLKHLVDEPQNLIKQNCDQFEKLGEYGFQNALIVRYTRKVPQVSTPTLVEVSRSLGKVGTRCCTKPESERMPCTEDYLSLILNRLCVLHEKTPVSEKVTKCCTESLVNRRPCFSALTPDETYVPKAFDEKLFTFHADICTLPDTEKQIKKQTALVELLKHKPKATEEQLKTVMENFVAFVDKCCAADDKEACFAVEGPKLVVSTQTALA
Sequence of Follistatin (Homo sapiens) (P19883 whole entry, looked up): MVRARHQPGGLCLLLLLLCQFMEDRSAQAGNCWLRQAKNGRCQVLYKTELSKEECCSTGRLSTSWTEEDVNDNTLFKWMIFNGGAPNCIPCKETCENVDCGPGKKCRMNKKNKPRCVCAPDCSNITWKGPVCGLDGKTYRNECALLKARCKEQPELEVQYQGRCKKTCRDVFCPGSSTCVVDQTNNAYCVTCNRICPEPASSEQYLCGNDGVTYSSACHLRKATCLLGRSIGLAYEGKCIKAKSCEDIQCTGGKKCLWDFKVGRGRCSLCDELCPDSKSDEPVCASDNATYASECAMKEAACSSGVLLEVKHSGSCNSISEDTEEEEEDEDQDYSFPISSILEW
Sequence of Concanavalin-A (Canavalia ensiformis) (P02866 whole entry, looked up): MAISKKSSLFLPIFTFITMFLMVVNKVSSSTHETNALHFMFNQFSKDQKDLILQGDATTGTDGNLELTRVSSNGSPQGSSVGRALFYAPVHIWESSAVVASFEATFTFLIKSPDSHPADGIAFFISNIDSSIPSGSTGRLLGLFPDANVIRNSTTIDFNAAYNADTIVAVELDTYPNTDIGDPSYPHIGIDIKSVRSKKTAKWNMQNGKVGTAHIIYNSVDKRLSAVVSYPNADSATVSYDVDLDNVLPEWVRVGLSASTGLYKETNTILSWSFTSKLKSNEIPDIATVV

In the case of `CC(C)[C@@H](C(=O)O)n1cc(-c2ccccn2)nn1`, the composite z-score is 0.69 in the test with Albumin (Bos taurus); -0.146 in test [2]; 0.0571 in test [3]; 0.525 in [4]; 0.708 in [5]; 0.242 in test [6]. The composite z-score with Sam68 (KHDRBS1) was 0.522; in test [7], -0.119; in test [8], 0.556; in [9], 2.19; in test [10] it was 1.08; in [11], 0.113. Also, the composite z-score in test [12] is 0.811; in test [13], -0.0164; in test [14], 0.712; in the test with Lefty1, 0.0234; in [16], 0.957. Besides, the composite Z-score in test [1] is 0.516 (inactive). Also, the z-score in test [15] is 1.88; in [17], -0.495 (inactive).
As to `CC(C)(C)OC(=O)CC[C@]1(C(=O)NCc2ccccc2)N=C(c2ccc(OCCCO)cc2)O[C@H]1c1ccccc1N=[N+]=[N-]`, the composite z-score in the test with Albumin (Bos taurus) turned out to be 1; in [2], 0.197; in [3], 0.0272; in test [4], 0.498; in test [5] it was 2.97; in test [6], 0.521. Moreover, the composite z-score in the test with Sam68 (KHDRBS1) is 1.34; in [7] it was -0.0443; in test [8] it was 1.16; in test [9], 2.59; in test [10], 1.25; in test [11] it was 0.245. Further, the composite z-score in test [12] is 1.01; in test [13], 1.42; in [14], 1.3; in the test with Lefty1, 0.459; in test [16], 1.42. Moreover, in test [1], the composite Z-score was -0.286 (inactive). Moreover, the z-score was 0.566 in [15] and -9.8 (active) in [17].
In the case of `C=CCC(OC(C)=O)[C@@H]1[C@@H](N(Cc2ccc(-c3ccccc3)cc2)C(=O)c2ccc(-c3ccccc3)cc2)c2cc(OCCCO)ccc2N1C(=O)c1ccc(-c2ccccc2)cc1` (stereo not given in full), the composite z-score was 0.0452 in the test with Albumin (Bos taurus); 0.11 in [2]; 0.0086 in test [3]; -0.0914 in [4]; 0.57 in [5]; -0.0163 in [6]. Moreover, the composite z-score was -0.821 with Sam68 (KHDRBS1); 0.0312 in [7]; -0.473 in test [8]; -0.726 in test [9]; 0.274 in [10]; 0.63 in test [11]. For the same compound, the composite z-score in [12] is -0.705; in test [13] it was 0.288; in test [14], -0.215; in the test on Lefty1, -0.418; in test [16], 0.0316. Besides, the composite Z-score in test [1] is -0.254 (inactive). Besides, the results for the z-score in test [15] and in test [17] were 2.51 and -1.15 (inactive), respectively.
As to `O=C1c2ccccc2C(=O)c2cc([C@H]3Oc4ccccc4S(=O)(=O)N4CCC[C@@H]34)ccc21`, the composite z-score with Albumin (Bos taurus) was -0.791; in test [2], -0.227; in test [3] it was -0.0933; in test [4] it was -0.157; in test [5], -0.319; in test [6] it was -0.235. Besides, the composite z-score was -1.02 in the test with Sam68 (KHDRBS1); -0.504 in test [7]; -2.59 in test [8]; -1.02 in test [9]; -0.551 in test [10]; -0.953 in [11]. Also, the composite z-score in test [12] was -0.91; in test [13], -1.07; in test [14], -0.533; with Lefty1, -0.534; in test [16], -1.26. The composite Z-score in test [1] is -0.228 (inactive). Also, the z-score in test [15] was 1.18; in test [17], -1.04 (inactive).
For the compound `[N-]=[N+]=Nc1ccccc1[C@H]1OC(c2ccc(OCCCO)cc2)=N[C@@]1(Cc1ccccc1)C(N)=O`, the composite z-score with Albumin (Bos taurus) amounted to 0.869; in test [2] it was 0.416; in [3], 0.0521; in test [4], 0.623; in [5], 0.798; in test [6], 0.577. Moreover, the composite z-score in the test with Sam68 (KHDRBS1) is 1.31; in test [7] it was -0.751; in [8], 1.16; in [9], 2.59; in [10], 1.21; in [11] it was 0.0957. In addition, the composite z-score is 0.997 in test [12]; 1.32 in test [13]; 0.479 in test [14]; 0.97 in the test on Lefty1; 1.37 in test [16]. Also, in test [1], the composite Z-score was 0.382 (inactive). Besides, the z-score in test [15] was 1.5; in test [17], -12.6 (active).
